# Laboratory results published in PubChem BioAssay (Tox21).
# Records with an inconclusive call do not appear. A call without a number means that no potency is given here. Activity calls are given as the source filed them. Calls follow the shape of the dose curve; as a rule, active = well fitted activation curve with a large enough effect in the repeat runs; inconclusive = weak or mixed curves; inactive = no such curve, though single readings can be large or run the other way.
# Molecular target: Nuclear receptor subfamily 1 group I member 2 (Homo sapiens) (UniProt O75469)
# Test: CYP3A4 induction through human pregnane X receptor (PXR) by small molecules, qHTS assay (AID 1346984); also: nearly all actives have a fitted effect of over 40% in size
# Settings: DPX-2 HepG2 PXR, CYP3A4-luciferin luminescence, 24 h; series mostly up to 46.1 µM
# Description: National Center for Advancing Translational Sciences [NCATS]
# NIH Chemical Genomics Center [NCGC]
# U.S. Environmental Protection Agency [EPA]
# National Institutes of Environmental Health Sciences [NIEHS]
# National Toxicology Program [NTP]
# The Pregnane X receptor (PXR), a ligand activated nuclear receptor plays a critical role in the regulation of genes involved in drug metabolism and transporters. Activation of PXR is responsible for unwanted adverse drug reactions. PXR binds xenobiotics and when compounds interact with PXR enhances the expression of CYP3A genes. Identifying the compounds with the potential for PXR activation and CYP3A4 induction can be of importance in improving the efficacy of drugs with less toxicity and avoiding drug-drug interactions.
# DPX-2 (Puracyp, Inc.) cell lines, used for screening against human PXR activation has HepG2 cells co-transfected with a PXR response element and a luciferase construct containing CYP3A4 promoter. Increase in luciferase activity can be used to identify the compounds that cause the induction of CYP3A4.
# DPX-2 cells were dispensed at 2,000 cells per well in 5uL of assay medium into white, solid-bottom 1536-well plates using a Multidrop Combi dispenser (Thermo Scientific). The assay plates were incubated at 37C for 5hr before transferring 23nL of test compounds dissolved in DMSO and positive control via Pintool station (Wako). The assay plates were incubated at 37C for 24hr. After 24hr compound treatment, 1uL of 3uM (final concentration) P450 substrate (P450-Glo CYP3A4 screening system with Luciferin-IPA, Promega) was added by a Flying Reagent Dispenser (FRD, Aurora Discovery). The assay plates were incubated for 3hr at 37C. Then 5ul One-Glo assay reagent (Promega) was added to each plate by an FRD and following 30 min incubation at room temperature, luciferase activity was quantified on a ViewLux plate reader (Perkin Elmer).
# Potency is read from the fitted curve at half-maximal effect.
row,Compound,Potency
1,CCCCCCCC(=O)OCC(O)CO (stereo not given),inactive
2,CCN1CCCC1=O,inactive
3,COc1ccc(O)cc1,inactive
4,COc1ccccc1O,inactive
5,C[C@]12C[C@H](O)[C@H]3[C@@H](CCC4=CC(=O)CC[C@@]43C)[C@@H]1CC[C@@H]2C(=O)CO,inactive
6,NC(=O)N/N=C/c1ccc([N+](=O)[O-])o1,inactive
7,Cc1ccc(O)c(-n2nc3ccccc3n2)c1,inactive
8,CC(C)(C)CC(C)(C)c1ccc(O)c(-n2nc3ccccc3n2)c1,inactive
9,Oc1cccc(O)c1,inactive
10,O=C(OCc1ccccc1)c1ccccc1,inactive
11,CC1(C)O[C@@H]2[C@@H](CO[C@@]3(COS(N)(=O)=O)OC(C)(C)O[C@@H]23)O1,inactive
12,O=c1cc[nH]c(=O)[nH]1,inactive
13,COC(=O)c1ccc(O)cc1,inactive
14,CCCCCCCCCCCCCCCCCC(=O)OCC(O)CO (stereo not given),inactive
15,Cc1c(N(C)CS(=O)(=O)O)c(=O)n(-c2ccccc2)n1C,inactive
16,N[C@@H](Cc1c[nH]c2ccc(O)cc12)C(=O)O,4.47 µM (active)
17,CCCCNC(=O)NS(=O)(=O)c1ccc(N)cc1,inactive
18,CCCCC/C(C=O)=C\c1ccccc1,inactive
19,CCCCCCCCCCCCCC(=O)OC(C)C,inactive
20,COc1cc(O)c(C(=O)c2ccccc2)cc1S(=O)(=O)O,inactive
21,NC(N)=NC(N)=NCCc1ccccc1,inactive
22,C/C=C/c1ccc(O)c(OC)c1,inactive
23,OC[C@@H](O)[C@@H](O)[C@H](O)[C@H](O)CO,inactive
24,CCN(CC)CCOC(=O)c1ccc(N)cc1,inactive
25,CC(O)COc1ccccc1 (stereo not given),inactive
26,CCCCCCCCOc1ccc(C(=O)c2ccccc2)c(O)c1,inactive
27,O=C(O)Cc1cccc2ccccc12,inactive
28,NC(=O)c1ccc([N+](=O)[O-])cc1Cl,inactive
29,C#C[C@]1(O)CC[C@H]2[C@@H]3CCC4=CC(=O)CC[C@@H]4[C@H]3CC[C@@]21CC,inactive
30,CC1=NN(c2ccccc2)C(=O)C1,25.1 µM (active)
